Ten molecules from PubChem BioAssay (NCI) can be followed below.

Test [1] can be described thus: NCI Yeast Anticancer Drug Screen. Data for the rad50 strain (AID 155).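 Note: 0% = growth of vehicle-only cultures of the same strain.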 As to conditions: S. cerevisiae rad50 strain growth inhibition, stronger effect = higher value. The procedure, abridged: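 Vehicle-treated cultures provide the reference for the growth inhibition reported for compound-exposed, repair-deficient yeast.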
Test [2] can be described thus: NCI Yeast Anticancer Drug Screen. Data for the mec2-1 strain (AID 157). As to conditions: S. cerevisiae mec2-1 strain, stronger effect = higher value. The essentials:
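Test agents were screened against the mec2-1 yeast strain, with defined DNA repair or cell cycle alteration. Growth was scored as inhibition against vehicle-only controls.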

A short description of test [3]: NCI Yeast Anticancer Drug Screen. Data for the sgs1 mgt1 strain (AID 161).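 Note: 0% = growth of cultures given vehicle only.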 To be noted: S. cerevisiae sgs1 mgt1 strain, stronger effect = higher value. The essentials:
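Read-out: growth inhibition vs vehicle controls. Cells: mutant yeast strain deficient in DNA damage repair.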

Test [4] is described as follows: NCI Yeast Anticancer Drug Screen. Data for the cln2 rad14 strain (AID 165).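 Note: 0% = growth equal to vehicle treated cultures.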 To be noted: S. cerevisiae cln2 rad14 strain, stronger effect = higher value. The procedure, abridged: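 Growth of compound-exposed yeast (cln2 rad14 genotype) measured and expressed as inhibition relative to vehicle.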
A short description of test [5]: NCI Yeast Anticancer Drug Screen. Data for the bub3 strain (AID 167). To be noted: S. cerevisiae bub3 mutant strain, stronger effect = higher value. The essentials: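 Mutant yeast screening strain plus compound; vehicle-treated cultures serve as the 0% inhibition reference.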
Test [6] can be described thus: NCI Yeast Anticancer Drug Screen. Data for the mlh1 rad18 strain (AID 175). As to conditions: S. cerevisiae mlh1 rad18 strain growth inhibition, stronger effect = higher value. The essentials: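 In this whole-cell yeast screen, a strain with altered DNA damage repair is challenged with compound, and its growth is measured against matched vehicle-treated controls.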
Where [7] appears, read: at 5.0 µM (retest, dose inferred, filed as 0.5).
The mark [8] stands for this setting: at 50.0 µM (retest, dose inferred, filed as 5.0).

Structures are written as SMILES. Compounds without any hit were thinned out: in the full panel of roughly 79,000, 15% have a hit. Unmarked numbers belong to inactive results. Calls of active or inactive are those of the source. Cut-off read from the data, not from the text of the source: active = growth inhibition above about 70%; inactive = the rest.

Turning to `O=[N+]([O-])c1cc(Br)cc(Br)c1O`, the growth inhibition in test [1] (setting [7]) was -2%; in test [1] (setting [8]), 19%; in test [1] (at 50.0 µM) it was 61.6%; in test [2] (setting [7]), 18%; in test [2] (setting [8]), 45%; in test [2] (at 50.0 µM), 49.6%. In addition, the growth inhibition in test [3] (setting [7]) is 10%; in test [3] (setting [8]) it was 38%; in test [3] (at 50.0 µM), 40.4%; in test [4] (setting [7]) it was 20%; in test [4] (setting [8]), 41%; in test [4] (at 50.0 µM), 82.7% (active). Besides, the growth inhibition in test [5] (setting [7]) is -7%; in test [5] (setting [8]), 30%; in test [5] (at 50.0 µM), 75.8% (active); in test [6] (setting [7]) it was 2%; in test [6] (setting [8]), 56%; in test [6] (at 50.0 µM) it was 68.4%.

`S=c1[nH]c2cc(-c3ccccc3)ccc2o1`: the growth inhibition in test [1] (setting [7]) is 63%; in test [1] (setting [8]), 98% (active); in test [1] (at 50.0 µM), 64.2%; in test [2] (setting [7]), 37%; in test [2] (setting [8]), 98% (active); in test [2] (at 50.0 µM), 53.1%. Besides, the growth inhibition in test [3] (setting [7]) is 17%; in test [3] (setting [8]), 72% (active); in test [3] (at 50.0 µM) it was 78% (active); in test [4] (setting [7]), 52%; in test [4] (setting [8]), 65%; in test [4] (at 50.0 µM), 47.1%. In addition, the growth inhibition in test [5] (setting [7]) was 19%; in test [5] (setting [8]) it was 52%; in test [5] (at 50.0 µM), 52%; in test [6] (setting [7]) it was 51%; in test [6] (setting [8]) it was 98% (active); in test [6] (at 50.0 µM), 47.8%.

Regarding `CCOC(=O)C1SC(=Nc2cccc(Cl)c2C)N=C1C` (stereo not given), the growth inhibition in test [1] (setting [7]) is 22%; in test [1] (setting [8]), 83% (active); in test [1] (at 50.0 µM), 85.3% (active); in test [2] (setting [7]), 24%; in test [2] (setting [8]), 72% (active); in test [2] (at 50.0 µM), 88.1% (active). Further, the growth inhibition was 23% in test [3] (setting [7]); 91% (active) in test [3] (setting [8]); 82% (active) in test [3] (at 50.0 µM); 27% in test [4] (setting [7]); 73% (active) in test [4] (setting [8]); 86% (active) in test [4] (at 50.0 µM). For the same molecule, the growth inhibition in test [5] (setting [7]) is 34%; in test [5] (setting [8]) it was 88% (active); in test [5] (at 50.0 µM), 89.4% (active); in test [6] (setting [7]), 38%; in test [6] (setting [8]), 91% (active); in test [6] (at 50.0 µM), 86.2% (active).

As to `CC/C=C(\C)CC(C)O` (stereo not given), the growth inhibition in test [1] (setting [7]) was -3%; in test [1] (setting [8]) it was 16%; in test [1] (at 50.0 µM), 64.9%; in test [2] (setting [7]) it was -4%; in test [2] (setting [8]) it was 3%; in test [2] (at 50.0 µM), 43.8%. The growth inhibition is -3% in test [3] (setting [7]); 18% in test [3] (setting [8]); 77.6% (active) in test [3] (at 50.0 µM); 1% in test [4] (setting [7]); 9% in test [4] (setting [8]); 59.7% in test [4] (at 50.0 µM). Besides, the growth inhibition in test [5] (setting [7]) was 1%; in test [5] (setting [8]), -5%; in test [5] (at 50.0 µM), 57%; in test [6] (setting [7]), -3%; in test [6] (setting [8]), 8%; in test [6] (at 50.0 µM), 54.9%.

`[Cl][Pt+2][Cl].[NH-]c1cc2ccccc2cc1[NH-]`: the growth inhibition in test [1] (setting [7]) is 2%; in test [1] (setting [8]) it was 0%; in test [1] (at 50.0 µM), 64.5%; in test [2] (setting [7]) it was -34%; in test [2] (setting [8]), 16%; in test [2] (at 50.0 µM), 51.4%. Also, the growth inhibition in test [3] (setting [7]) was 0%; in test [3] (setting [8]) it was 1%; in test [3] (at 50.0 µM), 69.2%; in test [4] (setting [7]), 1%; in test [4] (setting [8]) it was 17%; in test [4] (at 50.0 µM), 45%. Further, the growth inhibition in test [5] (setting [7]) is 0%; in test [5] (setting [8]), 14%; in test [5] (at 50.0 µM) it was 20.4%; in test [6] (setting [7]) it was 0%; in test [6] (setting [8]), -24%; in test [6] (at 50.0 µM) it was 76.2% (active).

Take `CCC1([N+](=O)[O-])COC(c2ccc3c(c2)OCO3)OC1` (stereo not given): the growth inhibition is -9% in test [1] (setting [7]); -11% in test [1] (setting [8]); -1.7% in test [1] (at 50.0 µM); -14% in test [2] (setting [7]); -1% in test [2] (setting [8]); -3.15% in test [2] (at 50.0 µM). Moreover, the growth inhibition in test [3] (setting [7]) was -1%; in test [3] (setting [8]), -47%; in test [3] (at 50.0 µM), 11.7%; in test [4] (setting [7]), 10%; in test [4] (setting [8]), 21%; in test [4] (at 50.0 µM), -1.9%. For the same molecule, the growth inhibition is 14% in test [5] (setting [7]); -23% in test [5] (setting [8]); 3.35% in test [5] (at 50.0 µM); -18% in test [6] (setting [7]); -6% in test [6] (setting [8]); 4.45% in test [6] (at 50.0 µM).

As for `COc1cc2c(cc1OC(C)=O)C(=O)C(Br)(Br)CCC2`, the growth inhibition in test [1] (setting [7]) is 66%; in test [1] (setting [8]), 99% (active); in test [1] (at 50.0 µM), 62.5%; in test [2] (setting [7]) it was 32%; in test [2] (setting [8]), 99% (active); in test [2] (at 50.0 µM), 98.5% (active). In addition, the growth inhibition in test [3] (setting [7]) is 88% (active); in test [3] (setting [8]) it was 99% (active); in test [3] (at 50.0 µM) it was 65.1%; in test [4] (setting [7]), 13%; in test [4] (setting [8]), 98% (active); in test [4] (at 50.0 µM), 94.2% (active). Further, the growth inhibition in test [5] (setting [7]) was 10%; in test [5] (setting [8]) it was 47%; in test [5] (at 50.0 µM), 99% (active); in test [6] (setting [7]) it was 49%; in test [6] (setting [8]) it was 99% (active); in test [6] (at 50.0 µM), 98.5% (active).

Consider `C=CC1(c2ccc(-c3ccccc3)cc2)OCCO1`, for which the growth inhibition was 1% in test [1] (setting [7]); 14% in test [1] (setting [8]); 51.3% in test [1] (at 50.0 µM); 2% in test [2] (setting [7]); 6% in test [2] (setting [8]); 41.5% in test [2] (at 50.0 µM). Moreover, the growth inhibition was -4% in test [3] (setting [7]); -10% in test [3] (setting [8]); 74.4% (active) in test [3] (at 50.0 µM); 19% in test [4] (setting [7]); 8% in test [4] (setting [8]); 7.15% in test [4] (at 50.0 µM). The growth inhibition in test [5] (setting [7]) was -22%; in test [5] (setting [8]), -6%; in test [5] (at 50.0 µM), 64.1%; in test [6] (setting [7]), -17%; in test [6] (setting [8]), 0%; in test [6] (at 50.0 µM), 49.5%.

For the molecule `Cc1ccc(SSCCCS(=O)O)cc1`, the growth inhibition in test [1] (setting [7]) is -1%; in test [1] (setting [8]) it was -93%; in test [1] (at 50.0 µM), 61.1%; in test [2] (setting [7]), -3%; in test [2] (setting [8]), 60%; in test [2] (at 50.0 µM), 50.7%. The growth inhibition in test [3] (setting [7]) was 6%; in test [3] (setting [8]), 78% (active); in test [3] (at 50.0 µM), 83.8% (active); in test [4] (setting [7]) it was -12%; in test [4] (setting [8]), 41%; in test [4] (at 50.0 µM), 60.1%. Besides, the growth inhibition in test [5] (setting [7]) is 4%; in test [5] (setting [8]) it was 82% (active); in test [5] (at 50.0 µM), 66.3%; in test [6] (setting [7]) it was 3%; in test [6] (setting [8]) it was 66%; in test [6] (at 50.0 µM), 75.2% (active).

`c1ccc2c(c1)CC1c3[nH]c4ccccc4c3CCN21` (stereo not given): the growth inhibition in test [1] (setting [7]) is -6%; in test [1] (setting [8]), -5%; in test [1] (at 50.0 µM), 88.3% (active); in test [2] (setting [7]) it was 9%; in test [2] (setting [8]) it was 6%; in test [2] (at 50.0 µM), 76.9% (active). Moreover, the growth inhibition in test [3] (setting [7]) is -8%; in test [3] (setting [8]), -10%; in test [3] (at 50.0 µM), 82.8% (active); in test [4] (setting [7]) it was 22%; in test [4] (setting [8]), 31%; in test [4] (at 50.0 µM), 88.2% (active). The growth inhibition in test [5] (setting [7]) is 6%; in test [5] (setting [8]) it was 23%; in test [5] (at 50.0 µM) it was 77.7% (active); in test [6] (setting [7]), 7%; in test [6] (setting [8]) it was 3%; in test [6] (at 50.0 µM), 74% (active).
